# What was measured:
# Assay in all cases: DAPPL (digital affinity profiling via proximity ligation, sequencing); 10 mM Tris-HCl pH 7.5, 50 mM NaCl, 1 mM DTT, 4% glycerol, room temperature, 30 min; GST-TFs on glutathione beads, 16-mer random dsDNA library, 0.1% formaldehyde crosslink after washing; high values mean tight binding
# [1] = target: T1, FLI1 (Homo sapiens, UniProt Q01543 1-452); settings: protein: recombinant; tags: N-terminal GST; dsDNA, one strand shown
# T1 sequence: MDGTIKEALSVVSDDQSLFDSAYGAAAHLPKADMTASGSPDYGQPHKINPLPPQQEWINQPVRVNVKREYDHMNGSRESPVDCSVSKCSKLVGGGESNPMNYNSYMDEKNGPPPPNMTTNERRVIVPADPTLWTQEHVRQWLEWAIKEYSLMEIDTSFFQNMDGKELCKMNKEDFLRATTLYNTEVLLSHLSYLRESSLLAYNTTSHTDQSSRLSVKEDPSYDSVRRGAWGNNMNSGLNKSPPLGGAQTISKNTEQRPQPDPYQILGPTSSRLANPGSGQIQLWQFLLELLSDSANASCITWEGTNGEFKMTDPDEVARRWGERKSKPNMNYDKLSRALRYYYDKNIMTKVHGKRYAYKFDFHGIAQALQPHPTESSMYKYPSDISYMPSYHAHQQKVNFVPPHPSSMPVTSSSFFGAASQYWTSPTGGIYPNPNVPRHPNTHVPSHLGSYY
# How it was run: (§1)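 Pools of DNA-barcoded human transcription factors, expressed in yeast as GST fusions on glutathione beads and combined with a tag-only sample, were incubated with 200 nmole of a 16-mer random double-stranded DNA library. Incubation took 30 min at room temperature in Tris/NaCl/DTT/glycerol buffer and was followed by washing, 0.1% formaldehyde crosslinking, proximity ligation (BsaI/T4 ligase, 1 h, 37 °C), PCR amplification and sequencing on an Illumina NextSeq500. Binding signal is the ratio of a hexamer's read frequency for a factor to its frequency for the tag-only sample.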
# [2] = target: T2, ELK1 (Homo sapiens, UniProt P19419 1-428); settings: protein: recombinant; tags: N-terminal GST; dsDNA, one strand shown
# T2 sequence: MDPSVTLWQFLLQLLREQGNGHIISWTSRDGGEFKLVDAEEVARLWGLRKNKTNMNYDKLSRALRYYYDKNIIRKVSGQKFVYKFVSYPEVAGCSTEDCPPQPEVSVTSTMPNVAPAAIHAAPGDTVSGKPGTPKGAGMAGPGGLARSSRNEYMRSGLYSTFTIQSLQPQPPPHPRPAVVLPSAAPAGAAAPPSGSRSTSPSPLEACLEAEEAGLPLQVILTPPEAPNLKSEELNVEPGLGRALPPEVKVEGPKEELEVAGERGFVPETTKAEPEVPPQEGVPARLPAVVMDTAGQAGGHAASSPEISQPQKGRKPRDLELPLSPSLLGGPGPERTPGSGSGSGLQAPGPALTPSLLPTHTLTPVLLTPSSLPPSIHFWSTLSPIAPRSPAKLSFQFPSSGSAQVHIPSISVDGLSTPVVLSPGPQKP
# How it was run: as §1
# [3] = target: T3, GABPA (Homo sapiens, UniProt Q06546 1-454); settings: protein: recombinant; tags: N-terminal GST; dsDNA, one strand shown
# T3 sequence: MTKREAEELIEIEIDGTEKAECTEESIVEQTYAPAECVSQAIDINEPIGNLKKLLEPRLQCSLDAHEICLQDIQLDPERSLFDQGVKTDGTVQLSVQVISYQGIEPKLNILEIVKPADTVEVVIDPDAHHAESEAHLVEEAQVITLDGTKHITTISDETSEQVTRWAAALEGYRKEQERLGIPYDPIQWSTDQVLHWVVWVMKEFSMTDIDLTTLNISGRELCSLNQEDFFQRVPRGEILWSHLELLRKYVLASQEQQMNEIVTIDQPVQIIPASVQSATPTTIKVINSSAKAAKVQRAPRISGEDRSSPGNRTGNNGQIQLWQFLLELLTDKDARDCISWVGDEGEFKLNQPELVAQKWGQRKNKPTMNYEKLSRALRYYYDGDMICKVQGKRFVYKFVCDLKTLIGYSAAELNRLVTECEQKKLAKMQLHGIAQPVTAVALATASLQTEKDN
# How it was run: as §1
# [4] = target: T4, ERG (Homo sapiens, UniProt P11308 1-479); settings: protein: recombinant; tags: N-terminal GST; dsDNA, one strand shown
# T4 sequence: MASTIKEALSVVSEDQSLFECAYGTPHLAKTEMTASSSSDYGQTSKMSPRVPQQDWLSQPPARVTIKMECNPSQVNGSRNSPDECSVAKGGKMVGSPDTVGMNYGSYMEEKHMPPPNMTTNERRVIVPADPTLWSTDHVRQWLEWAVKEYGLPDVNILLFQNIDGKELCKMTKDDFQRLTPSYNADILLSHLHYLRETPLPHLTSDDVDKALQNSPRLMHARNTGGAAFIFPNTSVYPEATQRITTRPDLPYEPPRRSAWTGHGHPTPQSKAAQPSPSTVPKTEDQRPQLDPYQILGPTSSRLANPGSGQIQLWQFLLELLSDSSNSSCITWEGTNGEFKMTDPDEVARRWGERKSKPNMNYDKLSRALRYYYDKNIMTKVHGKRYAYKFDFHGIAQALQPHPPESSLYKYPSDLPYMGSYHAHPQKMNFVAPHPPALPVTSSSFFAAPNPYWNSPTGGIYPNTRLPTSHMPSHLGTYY
# How it was run: as §1
# [5] = target: ELF1 (Homo sapiens, UniProt P32519 1-619); settings: protein: recombinant; tags: N-terminal GST; dsDNA, one strand shown
# Chain of ELF1 (P32519 whole entry): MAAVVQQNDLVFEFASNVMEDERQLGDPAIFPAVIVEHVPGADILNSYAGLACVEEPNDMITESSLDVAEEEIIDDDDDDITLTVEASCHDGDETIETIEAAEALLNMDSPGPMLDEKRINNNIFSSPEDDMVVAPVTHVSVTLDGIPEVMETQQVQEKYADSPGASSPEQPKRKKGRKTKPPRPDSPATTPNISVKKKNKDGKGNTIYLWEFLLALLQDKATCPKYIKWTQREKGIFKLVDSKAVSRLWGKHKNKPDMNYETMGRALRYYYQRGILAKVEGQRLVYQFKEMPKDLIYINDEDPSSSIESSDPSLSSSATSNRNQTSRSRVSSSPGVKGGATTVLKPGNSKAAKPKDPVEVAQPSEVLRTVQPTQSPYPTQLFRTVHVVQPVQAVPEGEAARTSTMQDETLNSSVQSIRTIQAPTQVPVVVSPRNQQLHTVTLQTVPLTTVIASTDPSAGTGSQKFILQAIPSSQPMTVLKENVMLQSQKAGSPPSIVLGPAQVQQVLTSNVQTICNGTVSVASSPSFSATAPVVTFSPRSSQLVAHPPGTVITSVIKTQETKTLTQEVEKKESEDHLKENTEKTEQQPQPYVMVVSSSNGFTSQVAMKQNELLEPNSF
# How it was run: as §1
# [6] = target: T5, EHF (Homo sapiens, UniProt Q9NZC4 1-300); settings: protein: recombinant; tags: N-terminal GST; dsDNA, one strand shown
# T5 sequence: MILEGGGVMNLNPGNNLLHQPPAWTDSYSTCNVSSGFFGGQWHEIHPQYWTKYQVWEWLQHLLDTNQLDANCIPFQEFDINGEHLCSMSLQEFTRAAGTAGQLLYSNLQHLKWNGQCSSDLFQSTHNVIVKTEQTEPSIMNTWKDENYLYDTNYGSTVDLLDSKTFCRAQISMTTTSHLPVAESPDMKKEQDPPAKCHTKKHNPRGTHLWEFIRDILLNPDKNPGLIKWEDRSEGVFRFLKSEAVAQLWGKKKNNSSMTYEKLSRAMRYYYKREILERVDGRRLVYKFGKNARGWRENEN
# How it was run: as §1
# [7] = target: SPI1 (Homo sapiens, UniProt P17947 1-270); settings: protein: recombinant; tags: N-terminal GST; dsDNA, one strand shown
# How it was run: as §1
# [8] = target: SPIB (Homo sapiens, UniProt Q01892 1-262); settings: protein: recombinant; tags: N-terminal GST; dsDNA, one strand shown
# Chain of SPIB (Q01892 whole entry): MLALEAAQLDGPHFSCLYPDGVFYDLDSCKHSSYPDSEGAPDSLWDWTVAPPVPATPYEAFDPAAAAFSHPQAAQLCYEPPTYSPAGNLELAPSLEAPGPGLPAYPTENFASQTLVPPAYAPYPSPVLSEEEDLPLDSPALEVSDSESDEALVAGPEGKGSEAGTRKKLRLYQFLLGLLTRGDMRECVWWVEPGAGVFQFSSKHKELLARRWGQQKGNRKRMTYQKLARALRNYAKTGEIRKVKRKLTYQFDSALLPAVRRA
# How it was run: as §1
# [9] = target: T6, ELK3 (Homo sapiens, UniProt P41970 1-407); settings: protein: recombinant; tags: N-terminal GST; dsDNA, one strand shown
# T6 sequence: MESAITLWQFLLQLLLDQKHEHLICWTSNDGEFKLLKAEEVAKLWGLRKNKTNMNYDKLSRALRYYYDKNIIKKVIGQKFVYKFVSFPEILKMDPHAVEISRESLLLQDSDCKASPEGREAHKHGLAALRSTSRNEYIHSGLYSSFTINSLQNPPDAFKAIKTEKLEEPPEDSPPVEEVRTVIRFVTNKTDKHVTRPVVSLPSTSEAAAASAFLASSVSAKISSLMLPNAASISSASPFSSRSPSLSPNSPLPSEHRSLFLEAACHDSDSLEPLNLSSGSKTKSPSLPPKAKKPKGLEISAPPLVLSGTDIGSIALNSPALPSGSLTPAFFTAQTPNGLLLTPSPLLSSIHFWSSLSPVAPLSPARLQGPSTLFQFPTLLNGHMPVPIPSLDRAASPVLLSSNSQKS
# How it was run: as §1
# [10] = target: T7, FEV (Homo sapiens, UniProt Q99581 1-238); settings: protein: recombinant; tags: N-terminal GST; dsDNA, one strand shown
# T7 sequence: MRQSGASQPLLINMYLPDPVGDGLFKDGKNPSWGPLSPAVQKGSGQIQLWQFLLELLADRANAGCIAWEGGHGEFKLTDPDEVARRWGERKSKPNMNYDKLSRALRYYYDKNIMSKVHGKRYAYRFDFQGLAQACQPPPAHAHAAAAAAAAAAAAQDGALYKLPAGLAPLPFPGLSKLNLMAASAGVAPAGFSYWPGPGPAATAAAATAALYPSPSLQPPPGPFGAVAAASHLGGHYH
# How it was run: as §1
# [11] = target: ETV5 (Homo sapiens, UniProt P41161 1-510); settings: protein: recombinant; tags: N-terminal GST; dsDNA, one strand shown
# Chain of ETV5 (P41161 whole entry): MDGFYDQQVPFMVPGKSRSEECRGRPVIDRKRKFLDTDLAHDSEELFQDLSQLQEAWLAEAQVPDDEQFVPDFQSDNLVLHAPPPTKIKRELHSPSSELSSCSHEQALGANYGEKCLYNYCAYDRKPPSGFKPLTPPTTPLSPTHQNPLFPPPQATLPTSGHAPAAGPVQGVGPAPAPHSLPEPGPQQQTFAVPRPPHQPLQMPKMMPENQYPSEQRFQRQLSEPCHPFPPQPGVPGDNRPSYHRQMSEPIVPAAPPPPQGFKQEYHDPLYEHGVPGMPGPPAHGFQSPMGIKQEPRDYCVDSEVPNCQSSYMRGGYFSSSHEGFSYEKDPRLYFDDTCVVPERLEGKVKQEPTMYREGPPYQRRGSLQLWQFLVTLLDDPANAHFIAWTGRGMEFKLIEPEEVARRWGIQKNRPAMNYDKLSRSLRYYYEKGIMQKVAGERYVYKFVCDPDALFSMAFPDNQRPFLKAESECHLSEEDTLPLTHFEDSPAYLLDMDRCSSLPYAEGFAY
# How it was run: as §1
# [12] = target: HSF1 (Homo sapiens, UniProt Q00613 1-529); settings: protein: recombinant; tags: N-terminal GST; chain copies: 3; dsDNA, one strand shown
# Chain of HSF1 (Q00613 whole entry): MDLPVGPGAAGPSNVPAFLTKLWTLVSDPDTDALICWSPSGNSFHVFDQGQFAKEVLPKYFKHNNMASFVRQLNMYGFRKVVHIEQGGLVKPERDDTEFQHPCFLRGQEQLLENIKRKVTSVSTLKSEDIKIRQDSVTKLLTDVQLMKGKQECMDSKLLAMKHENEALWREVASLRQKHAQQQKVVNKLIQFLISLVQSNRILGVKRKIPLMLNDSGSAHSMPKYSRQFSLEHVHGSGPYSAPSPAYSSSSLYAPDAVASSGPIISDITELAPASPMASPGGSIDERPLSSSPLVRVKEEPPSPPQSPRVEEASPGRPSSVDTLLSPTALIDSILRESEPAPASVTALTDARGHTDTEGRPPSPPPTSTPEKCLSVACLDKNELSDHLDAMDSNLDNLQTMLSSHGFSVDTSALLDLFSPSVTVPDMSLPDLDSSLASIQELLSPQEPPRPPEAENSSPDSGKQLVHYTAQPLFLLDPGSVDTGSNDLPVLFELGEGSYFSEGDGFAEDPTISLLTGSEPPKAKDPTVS
# How it was run: as §1
# [13] = target: T8, SPIC (Homo sapiens, UniProt Q8N5J4 1-248); settings: protein: recombinant; tags: N-terminal GST; dsDNA, one strand shown
# T8 sequence: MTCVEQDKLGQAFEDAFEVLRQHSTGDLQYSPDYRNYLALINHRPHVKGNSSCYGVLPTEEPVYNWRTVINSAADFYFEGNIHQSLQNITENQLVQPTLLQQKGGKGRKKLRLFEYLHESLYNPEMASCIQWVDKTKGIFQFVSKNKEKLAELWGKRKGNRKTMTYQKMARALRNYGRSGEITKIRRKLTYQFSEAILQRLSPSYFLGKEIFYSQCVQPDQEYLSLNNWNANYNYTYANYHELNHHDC
# How it was run: as §1
# [14] = target: ELF4 (Homo sapiens, UniProt Q99607 1-663); settings: protein: recombinant; tags: N-terminal GST; dsDNA, one strand shown
# Chain of ELF4 (Q99607 whole entry): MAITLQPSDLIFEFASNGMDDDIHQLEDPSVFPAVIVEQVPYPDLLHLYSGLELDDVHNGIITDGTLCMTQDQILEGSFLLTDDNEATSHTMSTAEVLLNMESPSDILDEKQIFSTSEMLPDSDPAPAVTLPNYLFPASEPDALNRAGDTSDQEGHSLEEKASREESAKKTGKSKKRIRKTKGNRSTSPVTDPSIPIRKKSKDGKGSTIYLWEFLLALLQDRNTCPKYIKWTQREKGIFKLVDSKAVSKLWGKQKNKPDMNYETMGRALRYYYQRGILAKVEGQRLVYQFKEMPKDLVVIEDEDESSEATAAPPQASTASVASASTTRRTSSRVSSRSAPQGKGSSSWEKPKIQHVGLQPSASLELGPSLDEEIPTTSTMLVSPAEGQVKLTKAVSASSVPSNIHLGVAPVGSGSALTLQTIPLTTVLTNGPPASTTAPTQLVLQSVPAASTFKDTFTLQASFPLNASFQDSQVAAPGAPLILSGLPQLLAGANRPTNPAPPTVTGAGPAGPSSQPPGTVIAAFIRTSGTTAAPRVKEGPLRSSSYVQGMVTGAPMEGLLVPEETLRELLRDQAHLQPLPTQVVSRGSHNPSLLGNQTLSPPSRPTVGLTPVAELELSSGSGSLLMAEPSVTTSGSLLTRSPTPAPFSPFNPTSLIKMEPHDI
# How it was run: as §1
# [15] = target: T9, ELK4 (Homo sapiens, UniProt P28324-2 1-405); settings: protein: recombinant; tags: N-terminal GST; dsDNA, one strand shown
# T9 sequence: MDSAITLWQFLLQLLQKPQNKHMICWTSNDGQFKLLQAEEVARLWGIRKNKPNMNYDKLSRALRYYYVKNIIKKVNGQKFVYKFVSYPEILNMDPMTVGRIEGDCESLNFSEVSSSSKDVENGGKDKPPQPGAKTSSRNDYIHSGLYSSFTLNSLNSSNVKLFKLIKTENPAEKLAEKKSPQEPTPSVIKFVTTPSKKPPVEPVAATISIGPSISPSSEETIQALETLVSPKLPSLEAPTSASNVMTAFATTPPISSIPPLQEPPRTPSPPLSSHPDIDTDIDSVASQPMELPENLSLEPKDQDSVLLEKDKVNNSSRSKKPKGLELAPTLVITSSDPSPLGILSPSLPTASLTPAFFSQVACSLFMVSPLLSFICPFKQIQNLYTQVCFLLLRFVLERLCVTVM
# How it was run: as §1
# [16] = target: T10, ETV2 (Homo sapiens, UniProt O00321 1-342); settings: protein: recombinant; tags: N-terminal GST; dsDNA, one strand shown
# T10 sequence: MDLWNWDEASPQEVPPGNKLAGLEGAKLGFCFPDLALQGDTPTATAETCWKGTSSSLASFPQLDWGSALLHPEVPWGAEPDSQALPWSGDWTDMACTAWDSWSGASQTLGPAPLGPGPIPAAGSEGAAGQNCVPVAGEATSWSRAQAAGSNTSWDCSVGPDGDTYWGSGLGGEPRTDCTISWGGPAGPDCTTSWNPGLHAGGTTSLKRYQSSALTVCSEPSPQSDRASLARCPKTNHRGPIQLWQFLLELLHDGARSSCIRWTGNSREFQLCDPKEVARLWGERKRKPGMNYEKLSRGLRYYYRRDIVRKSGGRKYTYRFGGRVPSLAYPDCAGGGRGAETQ
# How it was run: as §1
# [17] = target: T11, ELF3 (Homo sapiens, UniProt P78545 1-371); settings: protein: recombinant; tags: N-terminal GST; dsDNA, one strand shown
# T11 sequence: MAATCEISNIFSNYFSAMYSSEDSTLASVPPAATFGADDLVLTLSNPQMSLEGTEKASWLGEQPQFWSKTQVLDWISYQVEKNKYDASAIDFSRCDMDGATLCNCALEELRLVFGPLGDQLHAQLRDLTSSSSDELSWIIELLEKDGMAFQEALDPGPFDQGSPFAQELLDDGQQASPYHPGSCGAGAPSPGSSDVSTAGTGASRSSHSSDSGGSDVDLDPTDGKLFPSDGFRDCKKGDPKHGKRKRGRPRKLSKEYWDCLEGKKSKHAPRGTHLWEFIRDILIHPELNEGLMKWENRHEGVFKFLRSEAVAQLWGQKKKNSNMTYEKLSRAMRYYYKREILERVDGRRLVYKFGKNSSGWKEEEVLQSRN
# How it was run: as §1
# [18] = target: CRX (Homo sapiens, UniProt O43186 1-299); settings: protein: recombinant; tags: N-terminal GST; dsDNA, one strand shown
# Chain of CRX (O43186 whole entry): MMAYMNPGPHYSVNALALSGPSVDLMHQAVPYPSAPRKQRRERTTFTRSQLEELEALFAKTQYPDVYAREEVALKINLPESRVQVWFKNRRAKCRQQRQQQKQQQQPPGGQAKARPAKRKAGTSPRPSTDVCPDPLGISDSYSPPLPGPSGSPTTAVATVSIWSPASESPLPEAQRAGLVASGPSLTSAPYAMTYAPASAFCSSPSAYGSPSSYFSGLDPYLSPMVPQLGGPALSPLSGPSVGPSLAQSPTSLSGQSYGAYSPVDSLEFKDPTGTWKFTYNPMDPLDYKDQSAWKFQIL
# How it was run: as §1
# [19] = target: ETV1 (Homo sapiens, UniProt P50549 1-477); settings: protein: recombinant; tags: N-terminal GST; dsDNA, one strand shown
# Chain of ETV1 (P50549 whole entry): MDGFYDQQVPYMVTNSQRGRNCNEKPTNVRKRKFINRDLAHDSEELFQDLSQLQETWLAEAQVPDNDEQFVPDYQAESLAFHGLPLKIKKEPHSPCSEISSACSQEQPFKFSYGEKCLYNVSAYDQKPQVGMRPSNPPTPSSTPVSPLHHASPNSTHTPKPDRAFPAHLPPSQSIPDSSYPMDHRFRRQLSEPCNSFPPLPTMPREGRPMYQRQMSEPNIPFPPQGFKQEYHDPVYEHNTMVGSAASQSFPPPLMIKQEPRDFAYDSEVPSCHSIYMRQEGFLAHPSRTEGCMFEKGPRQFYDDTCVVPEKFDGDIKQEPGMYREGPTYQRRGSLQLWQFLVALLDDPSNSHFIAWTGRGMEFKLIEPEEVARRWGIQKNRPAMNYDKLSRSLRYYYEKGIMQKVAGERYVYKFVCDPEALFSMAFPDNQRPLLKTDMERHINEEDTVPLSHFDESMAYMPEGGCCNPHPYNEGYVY
# How it was run: as §1
sequence,measurement,setting,value
TTCAGC,binding signal,[1],"1.27 fold enrichment (6-mer frequency, TF over GST control)"
same,binding signal,[2],"1.2 fold enrichment (6-mer frequency, TF over GST control)"
same,binding signal,[3],"1.26 fold enrichment (6-mer frequency, TF over GST control)"
same,binding signal,[4],"1.24 fold enrichment (6-mer frequency, TF over GST control)"
same,binding signal,[5],"1.23 fold enrichment (6-mer frequency, TF over GST control)"
same,binding signal,[6],"1.25 fold enrichment (6-mer frequency, TF over GST control)"
same,binding signal,[7],"1.18 fold enrichment (6-mer frequency, TF over GST control)"
same,binding signal,[8],"1.18 fold enrichment (6-mer frequency, TF over GST control)"
same,binding signal,[9],"1.27 fold enrichment (6-mer frequency, TF over GST control)"
same,binding signal,[10],"1.25 fold enrichment (6-mer frequency, TF over GST control)"
same,binding signal,[11],"1.22 fold enrichment (6-mer frequency, TF over GST control)"
same,binding signal,[12],"1.04 fold enrichment (6-mer frequency, TF over GST control)"
same,binding signal,[13],"1.16 fold enrichment (6-mer frequency, TF over GST control)"
same,binding signal,[14],"1.28 fold enrichment (6-mer frequency, TF over GST control)"
same,binding signal,[15],"1.23 fold enrichment (6-mer frequency, TF over GST control)"
same,binding signal,[16],"1.14 fold enrichment (6-mer frequency, TF over GST control)"
same,binding signal,[17],"1.27 fold enrichment (6-mer frequency, TF over GST control)"
same,binding signal,[18],"1.19 fold enrichment (6-mer frequency, TF over GST control)"
same,binding signal,[19],"1.3 fold enrichment (6-mer frequency, TF over GST control)"

# Source: article PMC7862700, “An all-to-all approach to the identification of sequence-specific readers for epigenetic DNA modifications on cytosine”
